Measurements from PubChem BioAssay AID686979 (National Center for Advancing Translational Sciences (NCATS), 2013).
Among all 420,000 compounds or so, about 50,000 (12%) were called active. Where a call stands in place of a potency, no number is given. About 26% were inconclusive and are not listed. Calls follow the shape of the dose curve; as a rule, active = well fitted inhibition curve with a large enough effect; inconclusive = small, poorly fitted or top-dose-only effect; inactive = flat fitted curve, though single readings scatter. The sample as a whole holds a higher share of actives than the screen did.

test: qHTS for Inhibitors of human tyrosyl-DNA phosphodiesterase 1 (TDP1): qHTS in cells in presence of CPT; conditions: chicken DT40 Tdp1-/-;hTDP1 cells + 20 nM CPT, ATP luminescence, 48 h; series mostly up to 46.2 µM; also: nearly all actives have a fitted effect of over 55% in size
Method in brief: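 Chicken DT40 Tdp1-/- cells complemented with human TDP1, 400 cells/well, exposed to compounds plus 20 nM camptothecin for at least 48 h at 37 C; viability read as ATP content by CellTiter-Glo luminescence.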
Potency is read from the fitted curve at half-maximal effect.

Compound	Potency
CC(C)CN1CC(C)C(=O)N(c2ccccc2)C1=S (stereo unspecified)	inactive
Brc1ccc(Nc2c3c(nc4ncnn24)CCC3)cc1	25.9 µM (active)
CC1CCN(C(=O)c2ccccc2NC(=O)Cc2ccccc2)CC1	inactive
O=C(Nc1ccc(Cl)cc1)c1cnn2c1NC(=C1CC1)C=C2C(F)F	inactive
Cc1ccc(-c2nc(C#N)c(NCCCn3ccnc3)o2)cc1	inactive
CCOc1ccc(C(=O)NC2CCN(C(=O)Nc3ccccc3OC)CC2)cc1	inactive
CCOc1ccccc1/C=N/NC(=O)CNC(=O)COc1ccccc1	inactive
COc1ccc(C(=O)Nc2ccnn2C2CCN(Cc3ccncc3)CC2)cc1	inactive
COc1ccc(S(=O)(=O)Nc2ccccc2C(=O)N2CCCC2)cc1C	inactive
CCOC(=O)N1CCC(N2CCOc3ccc(CN4CCC(O)(c5cccnc5)CC4)cc3C2)CC1	inactive
COc1cc2ccccc2cc1C(=O)Nc1ccc(N2CCOCC2)cc1	inactive
O=C(O)c1cccc(S(=O)(=O)N2CC=C(c3ccccc3)CC2)c1	inactive
COc1ccc(-c2c(C#N)cnc(C)c2C)c(O)c1OC	inactive
Cn1cc(CN2CCCCC2c2ccccn2)c(-c2ccc3c(c2)OCCO3)n1 (stereo unspecified)	inactive
Nc1c(-c2ccccc2)nnn1Cc1ccccc1	inactive
CCCCC1S/C(=N/N=C/c2cccs2)NC1=O (stereo unspecified)	inactive
CCCc1nn(C)c2c(=O)[nH]c(-c3cc(S(N)(=O)=O)ccc3OCC)nc12	inactive
CC(C)OC(=O)C(C#N)c1nc2ccccc2nc1N1CCN(Cc2ccccc2)CC1 (stereo unspecified)	23.1 µM (active)
N#Cc1ccc(C(=O)OCC(=O)NC(=O)NC2CCCCC2)cc1	inactive
COc1ccc(S(=O)(=O)N2CCCC(C(=O)Nc3ccc(NC(=O)c4ccccn4)cc3)C2)cc1 (stereo unspecified)	7.31 µM (active)
Cc1ccccc1NC(=O)c1c(NC(=O)c2ccccc2F)sc2c1CCC(C)C2 (stereo unspecified)	inactive
CCOC(=O)c1ccc2[nH]c3c(c2c1)CCCC3NC=O (stereo unspecified)	inactive
CC(C)(C)c1ccccc1NC(=O)CN1C(=O)NC2(CCCC2)C1=O	inactive
O=C1C[C@@H]2c3c(cccc3CN1Cc1ccccc1)C[C@@H](O)[C@H]2O	inactive
Cc1nccn1CCC1CCCCN1C(=O)CCc1nnc(-c2ccsc2)o1 (stereo unspecified)	inactive
COc1ccc(Cl)cc1-n1c(CCC(=O)O)ccc1-c1ccc(C)cc1	inactive

Compound	Potency
O=S(=O)(Nc1cc(Cl)ccc1N1CCOCC1)c1ccccc1Cl	inactive
O=C(NC(=O)c1ccccc1N1CCCCC1)Nc1ccc(Br)cc1	inactive
CC(C)n1cnc2c(Nc3cccc(Cl)c3)nc(N(CCO)CCCO)nc21	10.3 µM (active)
COc1ccc(CNc2nccs2)cc1	inactive
Cc1ccc2ncc(C(=O)Nc3ccc(OC(F)(F)F)cc3)c(=O)n2c1	inactive
CCN(CC)CCn1c2c(c(SCC(=O)Nc3ccc(C(C)C)cc3)nc1=O)CCC2	inactive
Cc1cc(=O)cc(C)n1-c1ccc(Cl)c(Cl)c1	inactive
CCN(C(=O)Cn1cnc2sc(C)c(S(=O)(=O)N3CCN(c4ncccn4)CC3)c2c1=O)c1ccccc1F	inactive
COC1=CCC2([N+](=O)[O-])CN(CC(=O)O)CC1([N+](=O)[O-])C2 (stereo unspecified)	inactive
COc1ccc(-n2c(SC)nc(O)cc2=O)cc1	inactive
Clc1ccc(C2CC(c3cccs3)n3ncnc3N2)cc1Cl (stereo unspecified)	inactive
CCCNC(=O)C1CCC(Cn2c(=O)c3sccc3n(Cc3ccccc3F)c2=O)CC1 (stereo unspecified)	14.6 µM (active)
Cc1c(S(=O)(=O)NCc2ccccc2)c(=O)n(C)c(=O)n1C	inactive
Cc1nn(-c2ccccc2)c2c1C(c1ccc(F)cc1)C(C#N)=C(N)O2 (stereo unspecified)	inactive
Cc1cc(O)c(Sc2ccccc2)c(=O)o1	inactive
Cc1ccccc1-n1nnnc1SCCCC(=O)c1ccc(F)cc1	inactive
COc1ccccc1NC(=O)[C@H](COCc1ccccc1)NC(=O)OC(C)(C)C	23.1 µM (active)
CC(CNC(=O)c1ccc(Br)o1)NC(=O)c1ccc(Br)o1 (stereo unspecified)	8.2 µM (active)
CN(C)C(CNC(=O)Cc1ccc([N+](=O)[O-])cc1)c1ccccc1 (stereo unspecified)	inactive
Cc1ccc(S(=O)(=O)N2CCCCC2)cc1NC(=O)[C@@H]1CCCN1C(=O)c1cccs1	inactive
COc1ccc(CNC(=O)c2cc3c(=O)[nH]c4ccc(C)cc4c3s2)c(OC)c1	16.4 µM (active)
CC(=O)NC(Cc1c[nH]c2ccccc12)C(=O)O (stereo unspecified)	inactive
FC(F)(F)c1cc(Nc2nc3ccccc3c3nncn23)ccc1Cl	23.1 µM (active)
COc1ccc(N(C)C(=O)CCS(=O)(=O)c2cccc3nsnc23)cc1	inactive
COc1ccc(NC(=O)CCNC(=O)Cn2cnc3sc4c(c3c2=O)CCCC4)cc1OC	inactive
O=C(c1ccc(Cl)cc1)N1N=C(c2ccccn2)CC1(O)C(F)(F)F (stereo unspecified)	25.9 µM (active)

Compound	Potency
CCOC(=O)Cn1c2c(c(-c3ccccc3OC)cc1=O)CCCC2	inactive
CCOc1ccc(-c2nnn(CC(=O)N3CCN(c4ccc(OC)cc4)CC3)n2)cc1OCC	inactive
O=[N+]([O-])c1cc(Br)c(O)c(/C=N/Nc2nc3ccccc3s2)c1	8.2 µM (active)
O=C(NCCc1ccccc1Cl)C1CCC(=O)N(CCCc2ccccc2)C1 (stereo unspecified)	inactive
Cc1ccc(O)c(NC(=O)CCS(=O)(=O)c2nc(-c3ccc4c(c3)OCO4)cc(C(F)(F)F)n2)c1	8.2 µM (active)
CC(C)CCNC(=O)c1cccnc1Sc1ccccc1	inactive
O=S(=O)(Nc1ccc2[nH]ncc2c1)c1ccccc1Cl	inactive
COc1ccc(-c2ccc(Nc3ccc(S(=O)(=O)N4CCCC4)cc3)nn2)cc1OC	16.4 µM (active)
O=C(Nc1cc(F)ccc1F)c1ccc2c(=O)n3c(nc2c1)CCC3	inactive
CCOc1ccc(NC(=O)CCNC(=O)c2ccc(Br)cc2)cc1	inactive
CC(C)(C)n1nnnc1C(c1ccccc1F)N1CCN(C(=O)c2ccco2)CC1 (stereo unspecified)	inactive
Cc1[nH]n(-c2ccccc2)c(=O)c1/C=N/NC(=O)c1ccoc1C	1.46 µM (active)
O=C(CSc1nnnn1-c1ccccc1)NCc1ccco1	inactive
COc1ccc(CCNC(=O)CCc2ccccc2O)cc1OC	inactive
C(#CCN1CCOCC1)CCCN1CCOCC1	inactive
COCCN(C(=O)c1ccco1)c1nnc(-c2ccc(OC)cc2)s1	inactive
COC(=O)/C=C(\Oc1ccccc1)C1(O)CCCCC1	inactive
Cc1ccc(C(=O)O)c(NC=O)c1OCc1ccccc1	inactive
O=C1[C@H]2[C@@H](c3ccc(C(F)(F)F)cc3)N[C@]3(CCCN(Cc4ccc(Br)cc4)C3=O)[C@H]2C(=O)N1Cc1ccccc1	inactive
COc1ccccc1CNS(=O)(=O)c1c(C)[nH]c(C)c1C(=O)N1CCCCC1	inactive
O=C(O)CC(SCC(=O)Nc1ccc(Br)cc1)C(=O)O (stereo unspecified)	inactive
CCCCN1C(=O)CCC(C(=O)O)C1c1ccc(OC)cc1 (stereo unspecified)	inactive
COc1ccc(NC(=O)CSc2nnc(-c3nnn(-c4ccc(F)cc4)c3C)o2)cc1	inactive
CCC(=O)NCCc1nc2ccccc2n1CC	inactive
CC(C)c1ccc(OCC(O)CN2CCN(c3ccccn3)CC2)cc1 (stereo unspecified)	25.9 µM (active)
Cc1c(C)c2c(OCC(=O)N[C@@H](C(=O)O)c3ccccc3)cc3c(c2oc1=O)CCC(C)(C)O3	inactive

Compound	Potency
C/C(=N\NC(=O)COc1ccc(C)cc1[N+](=O)[O-])c1ccc2c(c1)OCCO2	inactive
Cc1cc(C(=O)Nc2nnc(C3CC3)s2)c(C)s1	inactive
Cc1ccc2nc(COc3cccc(NC(=O)c4ccccc4Cl)c3)cc(=O)n2c1	inactive
COc1ccc2c(c1)c(C(=O)N/N=C/c1cccs1)c(C)n2C	9.2 µM (active)
CSc1cccc(NC(=O)CSc2ccccc2)c1	inactive
COc1cc(OC)c2c(c1Cl)OC1(C2=O)C(O)=CC(=O)CC1C (stereo unspecified)	inactive
CCCCN1C(=S)NC[C@@H]1C(C)CC (stereo partly specified)	inactive
COc1ccc(CNC(=O)Cn2nnc(-c3ccccc3F)n2)cc1	inactive
O=C(c1ccccc1)c1cc(-c2ccccn2)c(N2CCOCC2)s1	inactive
CN(C)CCNC(=O)c1[nH]nc2c1CCc1ccccc1-2	inactive
COc1ccccc1CCNC(=O)C1CCN(C(=O)/C=C/c2ccccc2)CC1	inactive
CCNC(=S)Nc1ccc(OC(F)(F)F)cc1	inactive
Cc1nc(NC(=O)C2CCCCC2)sc1C	inactive
c1ccc(Nc2nc(N3CCOCC3)c3ccccc3n2)cc1	20.6 µM (active)
COc1ccc(-c2cc(C(F)(F)F)n3nc(C(=O)N4CCOCC4)c(Cl)c3n2)cc1	16.4 µM (active)
C#CCCCc1nc2ccccc2c(=O)n1N	inactive
N#Cc1ccc(CSc2ncccn2)cc1	inactive
CCOC(=O)C(C)Oc1cccc2c(=O)n(CC(=O)N3CCc4ccccc43)ccc12 (stereo unspecified)	inactive
c1cnc(Nc2nc(-c3ccc4ccccc4c3)cs2)nc1	29.1 µM (active)
CC(=O)Nc1ccc(/C=N/NC(=O)c2cccs2)cc1	inactive
Cc1nc2cc(NC(=O)[C@@H]3C[C@@H](Sc4ccccn4)CN3Cc3ccccc3C)ccc2s1	inactive
CN1CCN(CC(=O)Nc2cccc([N+](=O)[O-])c2)CC1	inactive
Cc1c(C)n(Cc2ccc(Cl)cc2)c2ccc(C(=O)NCCCN3CCOCC3)cc12	23.1 µM (active)
